Test results published in PubChem BioAssay (EPA / NIEHS).
Inconclusive results are not listed. Active and inactive are the calls of the source. The calls were made as follows, unless noted: active = hit-call score of the fitted dose curve at least 0.9, where 1 is the maximum; inactive = score below 0.9.

Legend:
[1] = target: Paired box protein Pax-6 (Homo sapiens) (UniProt P26367); assay: ATG_Pax6_CIS: Attagene CIS-FACTORIAL HepG2 Assay for human Paired Box 6 (PAX6) (AID 2282956); conditions: HepG2 CIS-FACTORIAL PAX6 reporter transcription, RNA readout; actives raise or lower the signal
In short: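 After twenty-four hours of chemical exposure, transfected HepG2 cells are harvested for RNA. Cis-promoter reporter transcripts are amplified, fluorescently labelled and sized by capillary electrophoresis, with gain and loss of signal scored against DMSO.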

[2] = ATG_PXRE_CIS: Attagene CIS-FACTORIAL HepG2 Assay for human Pregnane X Receptor Element (PXRE) (AID 2282957); conditions: HepG2 Attagene CIS-FACTORIAL PXRE reporter, mRNA; actives raise or lower the signal
In short: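 Multiplexed cis-reporter assay in transiently transfected human HepG2 cells; 24 h chemical exposure. Reporter transcripts quantified by RT-PCR with fluorescent labeling and capillary electrophoresis.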

[3] = ATG_PPRE_CIS: Attagene CIS-FACTORIAL HepG2 Assay for human Peroxisome Proliferator-activated Response Element (PPRE) (AID 2282958); conditions: HepG2 PPRE cis-element reporter, Attagene transcription factor profiling; actives raise or lower the signal
In short: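 Transcript-level reporter induction in transfected HepG2 cells after 24 h chemical exposure, quantified by fluorescence from RT-PCR products separated by capillary electrophoresis.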

[4] = ATG_Sox_CIS: Attagene CIS-FACTORIAL HepG2 Assay for human SRY-box transcription factor (SOX) (AID 2282960); conditions: HepG2 Attagene cis-factorial SOX reporter, mRNA; actives raise or lower the signal
In short: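 Cells were transfected with reporter constructs under cis-regulatory promoters, then exposed to chemicals for 24 h. Reporter transcripts were quantified by fluorescence after RT-PCR and capillary electrophoresis; activity was fitted in both directions against DMSO.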

[5] = target: Transcription factor Sp1 (Homo sapiens) (UniProt P08047); assay: ATG_Sp1_CIS: Attagene CIS-FACTORIAL HepG2 Assay for human Specificity Protein 1 (Sp1) (AID 2282961); conditions: HepG2 Sp1 cis-reporter transcription, actives raise or lower the signal
In short: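 Measures mRNA induction of an Sp1-linked reporter in HepG2 cells 24 h post-dosing. Multiplexed reporters read by RT-PCR and capillary electrophoresis; DMSO serves as negative control and baseline.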

[6] = ATG_SREBP_CIS: Attagene CIS-FACTORIAL HepG2 Assay for human Sterol Regulatory Element Binding (SREBP) (AID 2282962); conditions: HepG2 Attagene cis-factorial SREBP reporter, mRNA; actives raise or lower the signal
In short: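 Twenty-four hours after chemical dosing of transfected HepG2 cultures, reporter RNA was converted to cDNA, amplified, end-labelled with 6-FAM and resolved by capillary electrophoresis. Responses were fitted relative to DMSO.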

[7] = target: Signal transducer and activator of transcription 3 (Homo sapiens) (UniProt P40763); assay: ATG_STAT3_CIS: Attagene CIS-FACTORIAL HepG2 Assay for human Signal Transducer and Activator of Transcription 3 (STAT3) (AID 2282963); conditions: HepG2, Attagene cis-factorial STAT3 reporter transcription; actives raise or lower the signal
In short: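 After a 24 h compound incubation, total RNA from MRTU-transfected HepG2 cells was converted to cDNA and reporter sequences PCR-amplified, labelled and profiled by capillary electrophoresis. Gain and loss of signal were referenced to DMSO.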

[8] = ATG_TA_CIS: Attagene CIS-FACTORIAL HepG2 Assay for human TA Basal Promoter (AID 2282964); conditions: HepG2 Attagene CIS-factorial TA basal promoter reporter; actives raise or lower the signal
In short: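 HepG2 cells transiently transfected with multiple reporter units under cis promoter elements, reporting endogenous transcription factor activity; this endpoint tracks the TA basal promoter as background control. Reporter mRNA after 24 h dosing measured by RT-PCR/capillary electrophoresis; bidirectional fits versus DMSO.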

[9] = ATG_TCF_b_cat_CIS: Attagene CIS-FACTORIAL HepG2 Assay for human T-Cell-Factor with beta-catenin (TCF/b-cat) (AID 2282965); conditions: HepG2 TCF/beta-catenin cis-reporter transcription, actives raise or lower the signal
In short: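 Endogenous transcription factor activity is captured through cis-promoter reporter constructs transiently introduced into human HepG2 liver cells. Induced reporter mRNA is measured after 24 h and fitted bidirectionally relative to DMSO.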

[10] = ATG_TAL_CIS: Attagene CIS-FACTORIAL HepG2 Assay for human TAL Basal Promoter (AID 2282966); conditions: HepG2 Attagene cis-factorial TAL promoter reporter; actives raise or lower the signal;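 also: background control endpoint measuring basal TAL promoter reporter mRNA not a specific factor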
In short: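 Steps: transfect HepG2 with multiple reporter transcription units; dose 24 h; isolate RNA, reverse-transcribe, PCR-amplify, label with 6-FAM, digest with HpaI; resolve by capillary electrophoresis. Bidirectional fitting against DMSO baseline.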

[11] = ATG_VDRE_CIS: Attagene CIS-FACTORIAL HepG2 Assay for human Vitamin D Receptor Element (VDRE) (AID 2282968); conditions: HepG2 VDRE cis-reporter transcription, actives raise or lower the signal
In short: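 In transiently transfected HepG2 liver cells, gain or loss of reporter mRNA after 24 h exposure is scored relative to DMSO, using fluorescence detection by capillary electrophoresis of RT-PCR products.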

[12] = target: X-box-binding protein 1 (Homo sapiens) (UniProt P17861); assay: ATG_Xbp1_CIS: Attagene CIS-FACTORIAL HepG2 Assay for human X-box Binding Protein 1 (XBP1) (AID 2282972); conditions: HepG2 XBP1 cis-element reporter, Attagene multiplex; actives raise or lower the signal
In short: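 After a 24-hour chemical exposure of HepG2 cells carrying cis-regulated reporters, reporter mRNA levels are assessed. Quantification uses RT-PCR, 6-FAM labelling and capillary electrophoresis. Gain- or loss-of-signal is fitted against DMSO.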

[13] = ATG_M_19_TRANS: Attagene TRANS-FACTORIAL HepG2 Assay for M19 Transcription Factor (Internal Marker) (AID 2282974; active = hit-call score of the fitted dose curve at least 0.9, where 1 is the maximum); conditions: HepG2 Attagene TRANS-FACTORIAL M19 internal marker reporter
In short: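 After transfection of HepG2 with GAL4-UAS-driven reporter constructs, cells are dosed for 24 h. Total RNA is reverse-transcribed, reporter sequences PCR-amplified and labelled, then HpaI-digested and sized by capillary electrophoresis.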

[14] = ATG_RORE_CIS: Attagene CIS-FACTORIAL HepG2 Assay for human RAR-related Orphan Receptor Element (RORE) (AID 2282959); conditions: HepG2 Attagene cis-factorial RORE reporter, mRNA; actives raise or lower the signal
In short: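 Multiplexed reporter assay measuring mRNA induction from a cis promoter element in transiently transfected HepG2 cells after 24 h treatment. Detection via RT-PCR and capillary electrophoresis fluorescence; DMSO serves as baseline.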

[15] = target: Estrogen receptor (Homo sapiens) (UniProt P03372); assay: ATG_ERa_TRANS: Attagene TRANS-FACTORIAL HepG2 Assay for human Estrogen Receptor alpha (ERa) (AID 2282970; active = hit-call score of the fitted dose curve at least 0.9, where 1 is the maximum); conditions: HepG2 Attagene TRANS ERa GAL4 reporter, mRNA
In short: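 Multiplexed cell-based reporter format in HepG2: chimeric ERa-Gal4 protein drives GAL4-UAS reporter transcription. Fluorescent reporter mRNA quantified by capillary electrophoresis 24 hours after dosing; endpoint fitted as signal gain against DMSO.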

[16] = ATG_GAL4_TRANS: Attagene TRANS-FACTORIAL HepG2 Assay for GAL4 (Internal Marker) (AID 2282976; active = hit-call score of the fitted dose curve at least 0.9, where 1 is the maximum); conditions: HepG2 Attagene TRANS GAL4 internal marker reporter
In short: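 Liver HepG2 line bearing multiplexed GAL4-UAS reporter constructs; 24 h chemical treatment. Transcripts were quantified as fluorescent fragments on capillary electrophoresis after RT-PCR and HpaI cut, with activity fitted upward from DMSO.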

[17] = ATG_TGFb_CIS: Attagene CIS-FACTORIAL HepG2 Assay for human Transforming Growth Factor (TGF) (AID 2282967); conditions: HepG2 Attagene CIS TGFb reporter, mRNA transcription; actives raise or lower the signal
In short: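 HepG2 cells transiently transfected with cis-promoter-driven multiple reporter units measure endogenous TF activity; reporter mRNA quantified at 24 h by RT-PCR, FAM labeling, HpaI digestion and capillary electrophoresis. Bidirectional fit vs DMSO.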

[18] = target: Nuclear receptor subfamily 1 group I member 3 (Homo sapiens) (UniProt Q14994); assay: ATG_CAR_TRANS: Attagene TRANS-FACTORIAL HepG2 Assay for human Constitutive Androstane Receptor (CAR) (AID 2282969; active = hit-call score of the fitted dose curve at least 0.9, where 1 is the maximum;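 also: activators raise reporter mRNA above DMSO so AC50 marks induction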); conditions: HepG2 Attagene TRANS-FACTORIAL CAR reporter
In short: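 Readout is reporter mRNA induction, quantified by fluorescent primer extension and capillary electrophoresis after RT-PCR. Cells were HepG2 transiently carrying chimeric NR-Gal4 constructs with GAL4-UAS reporters, treated for 24 h; activity scored upward from DMSO.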

[19] = target: Steroid hormone receptor ERR1 (Homo sapiens) (UniProt P11474); assay: ATG_ERRa_TRANS: Attagene TRANS-FACTORIAL HepG2 Assay for human Estrogen-Related Receptor alpha (ERRa) (AID 2282971; active = hit-call score of the fitted dose curve at least 0.9, where 1 is the maximum); conditions: HepG2 Attagene TRANS reporter, ERRa transactivation
In short: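 Signal gain relative to DMSO for an ERRa-Gal4 chimeric receptor, read as reporter mRNA by RT-PCR/capillary electrophoresis. Human HepG2 liver cells, transient multiplex reporter transfection, 24 h chemical exposure.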

[20] = target: Estrogen-related receptor gamma (Homo sapiens) (UniProt P62508); assay: ATG_ERRg_TRANS: Attagene TRANS-FACTORIAL HepG2 Assay for human Estrogen-Related Receptor gamma (ERRg) (AID 2282977; active = hit-call score of the fitted dose curve at least 0.9, where 1 is the maximum;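 also: hits increase reporter signal over DMSO so potencies reflect activators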); conditions: HepG2 Attagene TRANS reporter, ERRg transactivation
In short: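 Transient HepG2 transfectants, 24 h compound exposure, GAL4-UAS reporter mRNA by RT-PCR/6-FAM labelling/capillary electrophoresis; positive direction vs DMSO.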

Measured: AC50

Sequence of Signal transducer and activator of transcription 3 (Homo sapiens) (P40763 whole entry, looked up): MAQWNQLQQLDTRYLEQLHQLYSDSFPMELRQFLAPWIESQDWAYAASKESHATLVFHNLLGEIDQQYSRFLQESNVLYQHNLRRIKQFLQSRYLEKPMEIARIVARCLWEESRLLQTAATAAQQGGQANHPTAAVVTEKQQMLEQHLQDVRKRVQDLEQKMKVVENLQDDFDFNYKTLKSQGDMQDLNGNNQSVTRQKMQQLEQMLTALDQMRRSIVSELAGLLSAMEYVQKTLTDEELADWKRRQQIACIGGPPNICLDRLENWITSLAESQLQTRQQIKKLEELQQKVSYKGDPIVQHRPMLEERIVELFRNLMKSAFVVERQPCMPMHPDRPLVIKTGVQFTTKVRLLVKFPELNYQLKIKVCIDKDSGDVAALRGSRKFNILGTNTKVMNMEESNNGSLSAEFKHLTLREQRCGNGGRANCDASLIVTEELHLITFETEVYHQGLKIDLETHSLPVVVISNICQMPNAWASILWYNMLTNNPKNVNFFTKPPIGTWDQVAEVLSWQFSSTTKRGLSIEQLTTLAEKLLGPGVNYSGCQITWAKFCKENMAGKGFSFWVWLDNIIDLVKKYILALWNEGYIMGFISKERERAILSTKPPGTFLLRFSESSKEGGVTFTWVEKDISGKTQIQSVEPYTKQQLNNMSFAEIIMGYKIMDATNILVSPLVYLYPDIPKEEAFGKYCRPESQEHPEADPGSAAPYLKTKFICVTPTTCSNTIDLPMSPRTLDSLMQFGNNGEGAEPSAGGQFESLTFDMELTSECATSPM
Sequence of Steroid hormone receptor ERR1 (Homo sapiens) (P11474 whole entry, looked up, the tested form may be a part): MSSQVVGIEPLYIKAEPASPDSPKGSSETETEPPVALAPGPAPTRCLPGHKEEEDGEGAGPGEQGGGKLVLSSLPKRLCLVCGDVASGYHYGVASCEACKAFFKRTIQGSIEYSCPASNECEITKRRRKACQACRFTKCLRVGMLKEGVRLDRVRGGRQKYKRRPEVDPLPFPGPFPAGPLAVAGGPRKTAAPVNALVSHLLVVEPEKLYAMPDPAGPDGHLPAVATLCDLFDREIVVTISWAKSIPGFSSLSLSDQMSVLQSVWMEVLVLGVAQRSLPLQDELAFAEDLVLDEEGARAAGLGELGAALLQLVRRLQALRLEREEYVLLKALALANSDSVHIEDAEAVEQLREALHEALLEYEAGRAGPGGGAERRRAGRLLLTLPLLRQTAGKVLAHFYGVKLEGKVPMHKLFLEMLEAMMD
Sequence of Transcription factor Sp1 (Homo sapiens) (P08047 whole entry, looked up): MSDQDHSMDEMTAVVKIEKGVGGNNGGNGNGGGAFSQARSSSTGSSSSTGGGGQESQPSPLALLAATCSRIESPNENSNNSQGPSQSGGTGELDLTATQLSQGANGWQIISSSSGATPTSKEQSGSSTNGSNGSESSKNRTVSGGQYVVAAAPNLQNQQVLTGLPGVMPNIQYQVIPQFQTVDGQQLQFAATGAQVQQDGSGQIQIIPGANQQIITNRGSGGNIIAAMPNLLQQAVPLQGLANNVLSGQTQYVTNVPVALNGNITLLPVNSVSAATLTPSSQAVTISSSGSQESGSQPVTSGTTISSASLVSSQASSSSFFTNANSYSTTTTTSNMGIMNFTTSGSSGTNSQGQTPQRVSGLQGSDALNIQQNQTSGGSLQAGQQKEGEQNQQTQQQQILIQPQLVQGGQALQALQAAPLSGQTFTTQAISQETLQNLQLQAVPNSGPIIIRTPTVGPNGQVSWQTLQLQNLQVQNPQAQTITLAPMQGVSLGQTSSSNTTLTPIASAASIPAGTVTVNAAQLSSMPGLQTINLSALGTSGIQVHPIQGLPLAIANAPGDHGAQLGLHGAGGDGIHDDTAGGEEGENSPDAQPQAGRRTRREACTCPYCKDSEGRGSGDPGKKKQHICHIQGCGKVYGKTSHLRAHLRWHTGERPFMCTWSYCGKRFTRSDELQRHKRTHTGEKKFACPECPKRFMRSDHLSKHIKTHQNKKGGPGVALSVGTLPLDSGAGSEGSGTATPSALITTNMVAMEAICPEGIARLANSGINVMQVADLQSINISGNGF
Sequence of Estrogen receptor (Homo sapiens) (P03372 whole entry, looked up, the tested form may be a part): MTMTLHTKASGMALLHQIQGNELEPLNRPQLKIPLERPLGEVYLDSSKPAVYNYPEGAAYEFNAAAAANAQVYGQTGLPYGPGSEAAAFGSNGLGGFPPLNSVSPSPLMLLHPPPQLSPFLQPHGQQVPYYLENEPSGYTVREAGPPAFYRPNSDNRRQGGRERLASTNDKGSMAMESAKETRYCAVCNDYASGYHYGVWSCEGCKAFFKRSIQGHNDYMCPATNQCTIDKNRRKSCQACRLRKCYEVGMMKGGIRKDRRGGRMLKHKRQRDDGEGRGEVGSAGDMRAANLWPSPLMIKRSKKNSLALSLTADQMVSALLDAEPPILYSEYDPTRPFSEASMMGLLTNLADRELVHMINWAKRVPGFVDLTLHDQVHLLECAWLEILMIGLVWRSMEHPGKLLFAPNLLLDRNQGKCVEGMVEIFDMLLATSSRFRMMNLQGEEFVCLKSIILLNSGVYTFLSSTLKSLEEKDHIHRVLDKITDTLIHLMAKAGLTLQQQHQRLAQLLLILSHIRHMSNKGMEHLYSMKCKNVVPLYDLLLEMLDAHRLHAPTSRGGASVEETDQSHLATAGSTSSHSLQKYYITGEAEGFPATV
Sequence of X-box-binding protein 1 (Homo sapiens) (P17861 whole entry, looked up): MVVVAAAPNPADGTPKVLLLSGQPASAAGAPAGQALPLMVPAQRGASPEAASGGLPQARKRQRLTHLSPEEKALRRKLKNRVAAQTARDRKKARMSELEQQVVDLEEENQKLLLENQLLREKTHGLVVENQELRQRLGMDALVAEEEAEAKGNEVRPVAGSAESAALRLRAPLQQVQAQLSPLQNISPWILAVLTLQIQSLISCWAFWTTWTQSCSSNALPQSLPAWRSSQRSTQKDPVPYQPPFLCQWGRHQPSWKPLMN
Sequence of Paired box protein Pax-6 (Homo sapiens) (P26367 whole entry, looked up): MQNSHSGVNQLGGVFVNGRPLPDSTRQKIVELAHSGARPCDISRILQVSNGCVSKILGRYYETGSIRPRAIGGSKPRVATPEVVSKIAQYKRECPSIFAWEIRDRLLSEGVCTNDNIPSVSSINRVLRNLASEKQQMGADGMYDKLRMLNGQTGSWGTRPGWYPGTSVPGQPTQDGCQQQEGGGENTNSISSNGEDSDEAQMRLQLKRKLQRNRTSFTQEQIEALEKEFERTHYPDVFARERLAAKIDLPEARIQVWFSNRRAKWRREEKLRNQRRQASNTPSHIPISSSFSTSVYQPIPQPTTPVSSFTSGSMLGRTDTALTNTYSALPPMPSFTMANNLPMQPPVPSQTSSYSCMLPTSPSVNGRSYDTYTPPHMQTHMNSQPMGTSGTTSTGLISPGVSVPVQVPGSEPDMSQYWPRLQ
Sequence of Estrogen-related receptor gamma (Homo sapiens) (P62508 whole entry, looked up, the tested form may be a part): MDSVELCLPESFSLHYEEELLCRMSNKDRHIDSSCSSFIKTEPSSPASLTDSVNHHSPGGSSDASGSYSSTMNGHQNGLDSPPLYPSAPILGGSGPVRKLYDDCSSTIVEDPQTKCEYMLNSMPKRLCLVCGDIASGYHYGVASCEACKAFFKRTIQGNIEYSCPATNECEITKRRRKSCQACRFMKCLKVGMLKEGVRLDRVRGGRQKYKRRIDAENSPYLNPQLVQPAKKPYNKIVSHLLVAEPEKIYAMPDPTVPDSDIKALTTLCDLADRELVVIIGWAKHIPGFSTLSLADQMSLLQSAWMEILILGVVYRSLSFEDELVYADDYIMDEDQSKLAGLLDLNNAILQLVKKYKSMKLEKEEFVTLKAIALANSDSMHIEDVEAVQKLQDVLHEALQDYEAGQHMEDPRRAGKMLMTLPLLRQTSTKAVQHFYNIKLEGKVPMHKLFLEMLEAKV
Sequence of Nuclear receptor subfamily 1 group I member 3 (Homo sapiens) (Q14994 whole entry, looked up, the tested form may be a part): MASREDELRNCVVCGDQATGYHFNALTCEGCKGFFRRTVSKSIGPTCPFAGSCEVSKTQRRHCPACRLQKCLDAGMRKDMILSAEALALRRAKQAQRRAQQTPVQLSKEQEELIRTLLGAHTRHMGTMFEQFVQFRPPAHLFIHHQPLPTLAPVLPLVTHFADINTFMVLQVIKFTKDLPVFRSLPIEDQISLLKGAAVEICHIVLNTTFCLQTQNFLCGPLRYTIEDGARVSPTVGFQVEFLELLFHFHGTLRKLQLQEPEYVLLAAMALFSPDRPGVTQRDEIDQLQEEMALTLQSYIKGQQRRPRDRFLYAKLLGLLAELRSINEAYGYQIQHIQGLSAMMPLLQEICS

COCc1c(C(C)C)nc(C(C)C)c(/C=C/[C@@H](O)C[C@@H](O)CC(=O)O)c1-c1ccc(F)cc1
active: [2] 2.12 µM | [3] 1.67 µM | [11] 2.34 µM
not listed: [14] | [15] | [16] | [17] | [18] | [19] | [20]
inactive: all other assays above

C=CCOCC(O)CCl (centres undefined)
active: [2] 35.5 µM | [11] 34.8 µM
not listed: [4] | [9] | [13] | [17] | [18] | [19] | [20]
inactive: all other assays above

CCCCNc1ccc(NCCCC)c2c1C(=O)c1ccccc1C2=O
active: [2] 0.886 µM
not listed: [14] | [16] | [18] | [19] | [20]
inactive: all other assays above

Oc1ccc(Cl)cc1Cc1cc(Cl)ccc1O
inactive: [2] | [4] | [7] | [8] | [10] | [15]
active: [1] 11.1 µM | [3] 4.48 µM | [6] 7.54 µM | [9] 18.8 µM | [17] 11.1 µM | [11] 7 µM | [12] 6.64 µM

CC=CC(=O)N(CC)c1ccccc1C
active: [2] 11.1 µM | [11] 15.5 µM
not listed: [3] | [16] | [17] | [20]
inactive: all other assays above

CCCCCC/C=C/C=O
active: [2] 37.8 µM
not listed: [3] | [9] | [11] | [15] | [18]
inactive: all other assays above

O=Cc1ccc(CO)o1
not listed: [3] | [13] | [15] | [17] | [18] | [19]
inactive: all other assays above

CCCCC(CC)COCC1CO1 (centres undefined)
not listed: [3] | [13] | [18] | [19]
inactive: all other assays above

CCCCCC(C)O (centres undefined)
not listed: [3] | [13] | [18] | [19] | [20]
inactive: all other assays above

N#CCc1ccc(Cl)cc1Cl
active: [2] 61.8 µM
not listed: [3] | [9] | [16] | [19] | [20]
inactive: all other assays above

CC1=Nc2ccc3ccccc3c2C1(C)C
active: [2] 1.78 µM | [6] 100 µM | [11] 2.97 µM | [15] 17.1 µM
not listed: [3] | [16] | [18]
inactive: all other assays above

O=C(O)c1cc(Cl)cc([N+](=O)[O-])c1Cl
not listed: [3] | [15] | [19] | [20]
inactive: all other assays above

COc1ccc(C(Cl)=C(c2ccc(OC)cc2)c2ccc(OC)cc2)cc1
active: [2] 2.54 µM | [11] 4.46 µM
not listed: [3] | [13] | [15] | [16] | [20]
inactive: all other assays above

NC(CO)(CO)CO
active: [2] 42 µM
not listed: [3] | [13] | [15] | [16] | [18] | [19] | [20]
inactive: all other assays above

CCCCCCCCC(=O)OCC
not listed: [3] | [7] | [16] | [18] | [19]
inactive: all other assays above

NC(=O)OCC(COC(N)=O)c1ccccc1
not listed: [3] | [11] | [13] | [18] | [19] | [20]
inactive: all other assays above

OCCc1ccncc1
not listed: [3] | [8] | [13] | [18] | [20]
inactive: all other assays above

SCCc1cnccn1
active: [2] 78.1 µM | [10] 100 µM
not listed: [3] | [11] | [13] | [15] | [18] | [20]
inactive: all other assays above
